Laboratory results taken from the supplement of paper PMC10849652.
The full data set covers some 7,900 targets. This sample favours those with a hit. About 0.6% of all pairs of compound and target were hits. Unmarked numbers belong to inactive results.

How the values were obtained:
Test in all cases: log2 fold change, soluble protein after heating vs DMSO (PISA); higher = thermal stabilisation; K562 cells, 10 uM, 30 min; active = over 0.2 and 3.5 SD of the protein, either way, in both replicates (recomputed)
[1] = compound: CC[C@@H]1C(=O)N(C)c2cnc(Nc3ccc(C(=O)NC4CCN(C)CC4)cc3OC)nc2N1C1CCCC1
Method in brief: (§1)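 K562 cells (2×10^6 cells/mL) were treated with 10 μM compound for 30 min, and aliquots were heated for 3 min over 48°C-58°C. Pooled aliquots were extracted in PBS with 0.5% NP-40 at 4°C, and the supernatant after 21,000xg for 90 min was measured by TMTpro 16plex LC-MS/MS with channel sums equalised. Reported thermal stability, relative to control samples and from duplicates, is a log2 fold change.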

volasertib = compound: CC[C@@H]1C(=O)N(C)c2cnc(Nc3ccc(C(=O)N[C@H]4CC[C@H](N5CCN(CC6CC6)CC5)CC4)cc3OC)nc2N1C(C)C [volasertib]
Method in brief: as §1

[2] = compound: CC[C@H](C)N1C=C(C2=C(C=C(C=C21)C3=CN=C(C=C3)N4CCNCC4)C(=O)NCC5=C(C=C(NC5=O)C)C)C
Method in brief: as §1

epoxomicin = compound: CC[C@H](C)[C@@H](C(=O)N[C@@H]([C@@H](C)O)C(=O)N[C@@H](CC(C)C)C(=O)[C@]1(CO1)C)NC(=O)[C@H]([C@@H](C)CC)N(C)C(=O)C [epoxomicin]
Method in brief: as §1

[3] = compound: CCn1c(C(=O)N(C2CC2)C2CC2)cc2c3c(ncn3C)c(Nc3cc(C)n(C)n3)nc21
Method in brief: as §1

[4] = compound: CCn1cc(-c2ccnc3[nH]c(-c4cccc(CN(C)C)c4)cc23)c(-c2ccc(NC(=O)N(C)C)cc2)n1
Method in brief: as §1

[5] = compound: CN(C)CC(=O)Nc1ccc2[nH]c(=O)c3ccccc3c2c1
Method in brief: as §1

rosiglitazone = compound: CN(CCOC1=CC=C(C=C1)C[C@H]2C(=O)NC(=O)S2)C3=CC=CC=N3 (racemic) [rosiglitazone]
Method in brief: as §1

[6] = compound: CN1C2=C(C3=C1C(=O)N(N=C3)CC4=CC(=CC=C4)N)SC(=C2)S(=O)C
Method in brief: as §1

[7] = compound: CN1CCC(CNc2ccc3ncc(-c4cccc(OC(F)(F)F)c4)n3n2)CC1
Method in brief: as §1

saracatinib = compound: CN1CCN(CCOc2cc(OC3CCOCC3)c3c(Nc4c(Cl)ccc5c4OCO5)ncnc3c2)CC1 [saracatinib]
Method in brief: as §1

sotrastaurin = compound: CN1CCN(c2nc(C3=C(c4c[nH]c5ccccc45)C(=O)NC3=O)c3ccccc3n2)CC1 [sotrastaurin]
Method in brief: as §1

alvocidib = compound: CN1CC[C@H](c2c(O)cc(O)c3c(=O)cc(-c4ccccc4Cl)oc23)[C@H](O)C1 [alvocidib]
Method in brief: as §1

Tubastatin A = compound: CN1CCc2c(c3ccccc3n2Cc2ccc(C(=O)NO)cc2)C1 [Tubastatin A]
Method in brief: as §1

[8] = compound: CNC(=O)C1=CC=CC=C1NC2=NC(=NC=C2Cl)NC3=C(C=C(C=C3)N4CCOCC4)OC
Method in brief: as §1

defactinib = compound: CNC(=O)c1ccc(Nc2ncc(C(F)(F)F)c(NCc3nccnc3N(C)S(C)(=O)=O)n2)cc1 [defactinib]
Method in brief: as §1

rucaparib = compound: CNCc1ccc(-c2[nH]c3cc(F)cc4c3c2CCNC4=O)cc1 [rucaparib]
Method in brief: as §1

[9] = compound: CNc1nc(-c2ccc3c(N)n[nH]c3c2)cc(N2C[C@@H](C(=O)NC3CCCCC3)CC[C@H]2C)n1
Method in brief: as §1

encorafenib = compound: COC(=O)N[C@@H](C)CNc1nccc(-c2cn(C(C)C)nc2-c2cc(Cl)cc(NS(C)(=O)=O)c2F)n1 [encorafenib]
Method in brief: as §1

[10] = compound: COC(=O)[C@H](CCSC)NC(=O)C1=C(C=C(C=C1)NC[C@H](CS)N)C2=CC=CC=C2
Method in brief: as §1

UniProt Q9BPX6, sequence (Q9BPX6 whole entry, looked up): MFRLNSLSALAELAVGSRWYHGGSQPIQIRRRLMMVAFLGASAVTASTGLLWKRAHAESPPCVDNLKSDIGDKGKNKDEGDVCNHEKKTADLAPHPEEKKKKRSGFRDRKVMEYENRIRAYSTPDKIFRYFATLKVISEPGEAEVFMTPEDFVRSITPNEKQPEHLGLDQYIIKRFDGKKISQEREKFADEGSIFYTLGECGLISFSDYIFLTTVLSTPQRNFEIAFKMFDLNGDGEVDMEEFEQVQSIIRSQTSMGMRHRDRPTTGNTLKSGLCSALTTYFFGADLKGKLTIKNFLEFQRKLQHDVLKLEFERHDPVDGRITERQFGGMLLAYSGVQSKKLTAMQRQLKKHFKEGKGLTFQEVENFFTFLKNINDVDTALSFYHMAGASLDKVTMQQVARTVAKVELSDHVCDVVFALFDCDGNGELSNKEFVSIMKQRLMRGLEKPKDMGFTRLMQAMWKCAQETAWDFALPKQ
UniProt P49137, sequence (P49137 whole entry, looked up): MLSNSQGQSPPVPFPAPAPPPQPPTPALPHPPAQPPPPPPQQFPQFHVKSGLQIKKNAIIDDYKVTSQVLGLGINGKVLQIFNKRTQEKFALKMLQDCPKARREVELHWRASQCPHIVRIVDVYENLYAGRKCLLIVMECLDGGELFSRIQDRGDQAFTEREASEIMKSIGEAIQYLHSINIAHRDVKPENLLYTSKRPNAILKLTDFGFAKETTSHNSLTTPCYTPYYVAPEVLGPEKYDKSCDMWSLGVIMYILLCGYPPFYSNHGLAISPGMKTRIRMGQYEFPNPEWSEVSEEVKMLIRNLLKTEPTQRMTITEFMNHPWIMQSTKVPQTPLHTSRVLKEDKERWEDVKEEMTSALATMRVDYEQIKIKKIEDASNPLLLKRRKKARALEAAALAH
UniProt P52732, sequence (P52732 whole entry, looked up): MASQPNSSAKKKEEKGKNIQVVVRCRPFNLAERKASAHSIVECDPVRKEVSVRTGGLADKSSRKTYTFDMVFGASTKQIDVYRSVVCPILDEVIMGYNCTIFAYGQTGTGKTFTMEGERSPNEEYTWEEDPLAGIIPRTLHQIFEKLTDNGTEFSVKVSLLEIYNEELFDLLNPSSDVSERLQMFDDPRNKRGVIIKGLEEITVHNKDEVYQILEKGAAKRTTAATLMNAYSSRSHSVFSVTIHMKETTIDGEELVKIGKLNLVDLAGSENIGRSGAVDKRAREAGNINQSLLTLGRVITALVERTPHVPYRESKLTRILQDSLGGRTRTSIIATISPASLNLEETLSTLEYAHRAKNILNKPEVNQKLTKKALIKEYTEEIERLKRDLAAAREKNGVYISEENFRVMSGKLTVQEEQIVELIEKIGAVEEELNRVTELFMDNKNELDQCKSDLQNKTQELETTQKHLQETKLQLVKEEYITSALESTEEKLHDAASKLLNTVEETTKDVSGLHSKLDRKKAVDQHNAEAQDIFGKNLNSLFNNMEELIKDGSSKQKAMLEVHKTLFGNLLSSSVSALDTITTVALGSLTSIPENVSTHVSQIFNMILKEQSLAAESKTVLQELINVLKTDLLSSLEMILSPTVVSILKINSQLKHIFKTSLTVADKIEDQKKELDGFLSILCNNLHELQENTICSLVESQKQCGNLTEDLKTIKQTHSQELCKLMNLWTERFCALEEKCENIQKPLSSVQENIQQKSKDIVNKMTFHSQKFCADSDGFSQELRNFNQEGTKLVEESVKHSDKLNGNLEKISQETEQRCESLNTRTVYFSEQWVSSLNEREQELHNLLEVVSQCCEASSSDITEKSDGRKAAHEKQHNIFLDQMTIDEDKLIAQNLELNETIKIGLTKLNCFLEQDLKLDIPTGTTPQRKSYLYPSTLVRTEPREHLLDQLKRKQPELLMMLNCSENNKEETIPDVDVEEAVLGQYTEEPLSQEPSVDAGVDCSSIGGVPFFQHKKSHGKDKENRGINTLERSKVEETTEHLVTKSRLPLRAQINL
UniProt Q8WV07, sequence (Q8WV07 whole entry, looked up): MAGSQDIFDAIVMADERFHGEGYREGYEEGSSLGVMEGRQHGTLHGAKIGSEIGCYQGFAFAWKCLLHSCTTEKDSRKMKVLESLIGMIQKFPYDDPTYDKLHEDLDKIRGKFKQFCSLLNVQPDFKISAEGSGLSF
UniProt Q9BQK8, sequence (Q9BQK8 whole entry, looked up): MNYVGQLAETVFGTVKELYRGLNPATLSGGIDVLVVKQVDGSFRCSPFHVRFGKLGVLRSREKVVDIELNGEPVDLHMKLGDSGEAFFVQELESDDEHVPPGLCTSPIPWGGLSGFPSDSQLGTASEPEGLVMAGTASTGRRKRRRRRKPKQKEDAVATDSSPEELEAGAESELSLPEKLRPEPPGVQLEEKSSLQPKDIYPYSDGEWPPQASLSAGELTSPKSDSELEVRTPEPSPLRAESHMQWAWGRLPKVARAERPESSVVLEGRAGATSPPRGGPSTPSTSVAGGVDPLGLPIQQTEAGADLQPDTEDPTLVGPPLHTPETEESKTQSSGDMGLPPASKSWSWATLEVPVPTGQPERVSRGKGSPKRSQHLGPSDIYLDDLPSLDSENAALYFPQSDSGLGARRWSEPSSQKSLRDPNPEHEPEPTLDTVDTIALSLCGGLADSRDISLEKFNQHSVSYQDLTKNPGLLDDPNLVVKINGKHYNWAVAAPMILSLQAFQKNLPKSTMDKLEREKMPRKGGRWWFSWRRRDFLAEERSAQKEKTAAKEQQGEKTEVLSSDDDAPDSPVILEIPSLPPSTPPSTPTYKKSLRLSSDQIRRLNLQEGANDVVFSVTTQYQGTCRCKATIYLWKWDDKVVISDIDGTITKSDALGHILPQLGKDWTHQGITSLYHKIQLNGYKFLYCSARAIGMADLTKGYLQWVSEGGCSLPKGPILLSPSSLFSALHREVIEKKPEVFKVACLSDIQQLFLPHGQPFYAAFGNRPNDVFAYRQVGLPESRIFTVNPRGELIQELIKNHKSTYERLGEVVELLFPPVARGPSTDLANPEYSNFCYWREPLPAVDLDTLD
UniProt Q9NQ29, sequence (Q9NQ29 whole entry, looked up): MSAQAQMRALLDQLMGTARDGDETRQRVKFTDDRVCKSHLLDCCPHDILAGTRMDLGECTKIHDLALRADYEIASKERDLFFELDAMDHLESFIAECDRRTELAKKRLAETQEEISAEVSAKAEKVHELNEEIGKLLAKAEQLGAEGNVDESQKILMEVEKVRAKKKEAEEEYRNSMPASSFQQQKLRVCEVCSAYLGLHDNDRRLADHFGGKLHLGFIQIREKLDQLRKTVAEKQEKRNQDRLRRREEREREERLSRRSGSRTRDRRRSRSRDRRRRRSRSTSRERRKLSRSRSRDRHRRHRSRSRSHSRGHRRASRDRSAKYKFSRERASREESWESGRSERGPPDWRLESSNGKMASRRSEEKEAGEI
UniProt Q16539, sequence (Q16539 whole entry, looked up): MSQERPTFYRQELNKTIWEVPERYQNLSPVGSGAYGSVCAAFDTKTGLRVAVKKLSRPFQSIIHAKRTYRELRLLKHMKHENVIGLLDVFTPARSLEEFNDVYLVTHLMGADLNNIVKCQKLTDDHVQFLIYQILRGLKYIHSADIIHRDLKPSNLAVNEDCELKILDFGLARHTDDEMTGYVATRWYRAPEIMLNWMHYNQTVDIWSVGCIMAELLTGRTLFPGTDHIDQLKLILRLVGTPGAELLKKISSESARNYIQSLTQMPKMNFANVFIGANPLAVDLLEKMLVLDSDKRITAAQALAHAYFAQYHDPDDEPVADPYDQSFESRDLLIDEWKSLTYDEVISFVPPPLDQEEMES

Target MAPKAPK2 (UniProt P49137) has a log2 fold change [1] of -0.058, a log2 fold change (volasertib) of -0.059 and a log2 fold change [2] of 0.026. For the same target, the log2 fold change (epoxomicin) was 0.049, the log2 fold change [3] was 0.022 and the log2 fold change [4] was -0.002. The log2 fold change [5] was 0.032, the log2 fold change (rosiglitazone) was 0.023 and the log2 fold change [6] was -0.007. For the same target, the log2 fold change [7] was -0.018, the log2 fold change (saracatinib) was 0.077 and the log2 fold change (sotrastaurin) was -0.035. It also gave a log2 fold change (alvocidib) of 0, a log2 fold change (Tubastatin A) of -0.006 and a log2 fold change [8] of -0.01. The log2 fold change (defactinib) was -0.013, the log2 fold change (rucaparib) was 0 and the log2 fold change [9] was -0.022. The log2 fold change (encorafenib) was 0.139 and the log2 fold change [10] was 0.023.
LPIN3 isoform 2 (UniProt Q9BQK8) showed a log2 fold change [1] of 0.016, a log2 fold change (volasertib) of -0.015 and a log2 fold change [2] of 0.04. The log2 fold change (epoxomicin) was 0.073, the log2 fold change [3] was -0.048 and the log2 fold change [4] was -0.078. The log2 fold change [5] was -0.054, the log2 fold change (rosiglitazone) was 0.135 and the log2 fold change [6] was 0.002. The log2 fold change [7] was -0.27 (active), the log2 fold change (saracatinib) was -0.101 and the log2 fold change (sotrastaurin) was 0.171. For the same target, the log2 fold change (alvocidib) was -0.074, the log2 fold change (Tubastatin A) was 0.093 and the log2 fold change [8] was -0.087. It also gave a log2 fold change (defactinib) of -0.022, a log2 fold change (rucaparib) of 0.049 and a log2 fold change [9] of 0.049. For the same target, the log2 fold change (encorafenib) was 0.051 and the log2 fold change [10] was -0.012.
With MAPK14 isoform 2 (UniProt Q16539) the log2 fold change [1] was -0.223, the log2 fold change (volasertib) was -0.398 and the log2 fold change [2] was -0.019. For the same target, the log2 fold change (epoxomicin) was 0.02, the log2 fold change [3] was 0.081 and the log2 fold change [4] was 0.001. For the same target, the log2 fold change [5] was 0.039, the log2 fold change (rosiglitazone) was 0.007 and the log2 fold change [6] was -0.029. It also gave a log2 fold change [7] of 0.074, a log2 fold change (saracatinib) of 0.486 and a log2 fold change (sotrastaurin) of -0.085. The log2 fold change (alvocidib) was -0.021, the log2 fold change (Tubastatin A) was 0.145 and the log2 fold change [8] was 0.559. The log2 fold change (defactinib) was -0.25, the log2 fold change (rucaparib) was 0.127 and the log2 fold change [9] was -0.029. The log2 fold change (encorafenib) was 0.91 (active) and the log2 fold change [10] was -0.014.
Target MICU1 isoform 3 (UniProt Q9BPX6) has a log2 fold change [1] of -0.113, a log2 fold change (volasertib) of -0.281 and a log2 fold change [2] of 0.031. It also gave a log2 fold change (epoxomicin) of 0.026, a log2 fold change [3] of -0.009 and a log2 fold change [4] of 0.008. For the same target, the log2 fold change [5] was 0.006, the log2 fold change (rosiglitazone) was -0.01 and the log2 fold change [6] was 0.077. For the same target, the log2 fold change [7] was -0.369 (active), the log2 fold change (saracatinib) was -0.073 and the log2 fold change (sotrastaurin) was 0. It also gave a log2 fold change (alvocidib) of 0.005, a log2 fold change (Tubastatin A) of -0.007 and a log2 fold change [8] of -0.054. The log2 fold change (defactinib) was 0.172, the log2 fold change (rucaparib) was 0.134 and the log2 fold change [9] was -0.012. For the same target, the log2 fold change (encorafenib) was 0.121 and the log2 fold change [10] was -0.05.
LTO1 (UniProt Q8WV07) was tested, and the log2 fold change [1] was -0.018, the log2 fold change (volasertib) was 0.322 and the log2 fold change [2] was 0.058. For the same target, the log2 fold change (epoxomicin) was 0.063, the log2 fold change [3] was -0.008 and the log2 fold change [4] was -0.029. For the same target, the log2 fold change [5] was -0.312 (active), the log2 fold change (rosiglitazone) was 0.013 and the log2 fold change [6] was -0.105. It also gave a log2 fold change [7] of 0.035, a log2 fold change (saracatinib) of 0.071 and a log2 fold change (sotrastaurin) of -0.003. The log2 fold change (alvocidib) was -0.01, the log2 fold change (Tubastatin A) was -0.288 and the log2 fold change [8] was 0.01. It also gave a log2 fold change (defactinib) of 0.051, a log2 fold change (rucaparib) of 0.03 and a log2 fold change [9] of 0.073. For the same target, the log2 fold change (encorafenib) was -0.016 and the log2 fold change [10] was -0.314 (active).
With LUC7L (UniProt Q9NQ29) the log2 fold change [1] was 0.006, the log2 fold change (volasertib) was -0.005 and the log2 fold change [2] was 0.005. The log2 fold change (epoxomicin) was -0.052, the log2 fold change [3] was 0.048 and the log2 fold change [4] was 0.01. For the same target, the log2 fold change [5] was -0.043, the log2 fold change (rosiglitazone) was -0.003 and the log2 fold change [6] was 0.108. The log2 fold change [7] was 0.052, the log2 fold change (saracatinib) was -0.005 and the log2 fold change (sotrastaurin) was 0.056. It also gave a log2 fold change (alvocidib) of 0.062, a log2 fold change (Tubastatin A) of 0.006 and a log2 fold change [8] of -0.119. It also gave a log2 fold change (defactinib) of 0.022, a log2 fold change (rucaparib) of 0.076 and a log2 fold change [9] of -0.049. The log2 fold change (encorafenib) was 0.039 and the log2 fold change [10] was 0.022.
For KIF11 (UniProt P52732), the log2 fold change [1] was 0.016, the log2 fold change (volasertib) was -0.42 and the log2 fold change [2] was 0.081. The log2 fold change (epoxomicin) was -0.032, the log2 fold change [3] was -0.076 and the log2 fold change [4] was 0.023. For the same target, the log2 fold change [5] was 0.041, the log2 fold change (rosiglitazone) was 0.031 and the log2 fold change [6] was 0.182. The log2 fold change [7] was 0.022, the log2 fold change (saracatinib) was -0.059 and the log2 fold change (sotrastaurin) was -0.2. The log2 fold change (alvocidib) was 0.041, the log2 fold change (Tubastatin A) was 0.05 and the log2 fold change [8] was 0.275. The log2 fold change (defactinib) was 0.017, the log2 fold change (rucaparib) was 0.183 and the log2 fold change [9] was 0.088. It also gave a log2 fold change (encorafenib) of 0.174 and a log2 fold change [10] of -0.055.
